Data on 25 molecules can be found in PubChem BioAssay (Tox21).

SMILES strings stand for the structures. Where “and” joins values, the source holds several entries; their conditions need not be identical. Identical values can stand only once. The source holds several records for some structures; these can differ, active in one and inactive in another. Calls of active or inactive are those of the source. Unless noted, calls follow the shape of the dose curve; as a rule, active = well fitted curve in the direction sought with a large enough effect in the repeat runs; inconclusive = weak or mixed curves; inactive = no such curve, though single readings can be large; an effect the other way counts as inactive or inconclusive.

Test [1] can be described thus: qHTS assay to identify small molecule antagonists of the thyroid receptor (TR) signaling pathway (AID 743065). Also: nearly all actives have a fitted effect of over 55% in size. Also: potency is read from the fitted curve at half-maximal effect. The procedure, abridged:
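GH3.TRE-Luc rat pituitary cells carrying two TR response elements driving luciferase were plated for 4 h, given compound plus 1 nM T3 (final), and incubated 23.5 h at 37 C. ONE-Glo luminescence measured reporter inhibition; CellTiter-Fluor fluorescence tracked cytotoxicity.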
Background: qHTS replaces the single test concentration by a dilution series.

The subject of test [2] is thyroid hormone receptor (rat, GH3 cells). Kind of test: qHTS assay to identify small molecule agonists of the thyroid receptor (TR) signaling pathway (AID 743066; calls by dose curve).
In test [3] the target is Estrogen receptor (Homo sapiens) (UniProt P03372). Kind of test: qHTS assay to identify small molecule antagonists of the estrogen receptor alpha (ER-alpha) signaling pathway (AID 743069; active = well fitted curve in the direction sought with a large enough effect in the signal ratio in the repeat runs, not every such curve was filed as active; inconclusive = weak or mixed curves, or effect the other way; inactive = no such curve, though single readings can be large or run the other way; the % refers to the signal ratio). The essentials: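 Estradiol-stimulated ER-alpha-UAS-bla HEK293 cells, 18 hr compound exposure at 37C. LiveBLAzer B/G substrate, 2 hr RT, fluorescence read.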
Estrogen receptor (Homo sapiens), sequence (P03372 whole entry, looked up): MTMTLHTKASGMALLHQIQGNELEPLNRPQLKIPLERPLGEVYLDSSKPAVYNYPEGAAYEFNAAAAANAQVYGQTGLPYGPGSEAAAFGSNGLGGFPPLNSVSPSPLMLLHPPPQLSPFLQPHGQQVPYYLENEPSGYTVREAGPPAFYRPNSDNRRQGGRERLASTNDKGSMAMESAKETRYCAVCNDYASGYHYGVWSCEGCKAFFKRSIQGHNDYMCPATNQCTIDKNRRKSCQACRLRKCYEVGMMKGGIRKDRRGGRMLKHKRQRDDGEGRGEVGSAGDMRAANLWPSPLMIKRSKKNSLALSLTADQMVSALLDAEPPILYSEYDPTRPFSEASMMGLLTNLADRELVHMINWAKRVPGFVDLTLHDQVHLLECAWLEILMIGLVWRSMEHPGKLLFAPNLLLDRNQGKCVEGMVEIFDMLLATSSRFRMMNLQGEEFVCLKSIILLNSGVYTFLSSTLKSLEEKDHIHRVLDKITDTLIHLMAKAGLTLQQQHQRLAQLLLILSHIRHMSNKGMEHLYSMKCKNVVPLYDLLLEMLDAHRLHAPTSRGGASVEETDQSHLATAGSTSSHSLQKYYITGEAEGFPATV
Test [4] shares this target. Kind of test: qHTS assay to identify small molecule agonists of the estrogen receptor alpha (ER-alpha) signaling pathway (AID 743075; calls by dose curve;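 also: HEK293 GripTite cells with ER-alpha and UAS-driven beta-lactamase reporter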; also: potency is read from the fitted curve at half-maximal effect).
The target is the same in test [5]. Kind of test: qHTS assay to identify small molecule agonists of the estrogen receptor alpha (ER-alpha) signaling pathway using the BG1 cell line (AID 743079). Also: nearly all actives have a fitted effect of over 20% in size. Also: potency is read from the fitted curve at half-maximal effect. The following applies: BG1Luc4E2 cells, ERE-luciferase agonist, 22 h; activation: at 70.3 µM (top of the series).
A short description of test [6]: qHTS assay to identify small molecule antagonists of the estrogen receptor alpha (ER-alpha) signaling pathway using the BG1 cell line (AID 743080; calls by dose curve;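 also: BG1 cells stimulated with 17beta-estradiol alongside compound; nearly all actives have a fitted effect of over 25% in size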). The procedure, abridged:
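Quantitative HTS on the Tox21 10K library: BG1 cells with endogenous ER-alpha and ERE-luciferase reporter, 17beta-estradiol stimulation, 21.5 h compound exposure, luminescence endpoint with parallel fluorescence cytotoxicity counter-read.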

The nature of test [7]: qHTS assay to identify small molecule antagonists of the estrogen receptor alpha (ER-alpha) signaling pathway using the BG1 cell line - cell viability counter screen (AID 743081).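 Also: compound given together with 17beta-estradiol as the ER stimulus; nearly all actives have a fitted effect of over 45% in size.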
A further test deals with Aromatase (Homo sapiens) (UniProt P11511). Kind of test: qHTS assay to identify aromatase inhibitors (AID 743083). Also: nearly all actives have a fitted effect of over 55% in size. Also: potency is read from the fitted curve at half-maximal effect.
Aromatase (Homo sapiens), sequence (P11511 whole entry, looked up): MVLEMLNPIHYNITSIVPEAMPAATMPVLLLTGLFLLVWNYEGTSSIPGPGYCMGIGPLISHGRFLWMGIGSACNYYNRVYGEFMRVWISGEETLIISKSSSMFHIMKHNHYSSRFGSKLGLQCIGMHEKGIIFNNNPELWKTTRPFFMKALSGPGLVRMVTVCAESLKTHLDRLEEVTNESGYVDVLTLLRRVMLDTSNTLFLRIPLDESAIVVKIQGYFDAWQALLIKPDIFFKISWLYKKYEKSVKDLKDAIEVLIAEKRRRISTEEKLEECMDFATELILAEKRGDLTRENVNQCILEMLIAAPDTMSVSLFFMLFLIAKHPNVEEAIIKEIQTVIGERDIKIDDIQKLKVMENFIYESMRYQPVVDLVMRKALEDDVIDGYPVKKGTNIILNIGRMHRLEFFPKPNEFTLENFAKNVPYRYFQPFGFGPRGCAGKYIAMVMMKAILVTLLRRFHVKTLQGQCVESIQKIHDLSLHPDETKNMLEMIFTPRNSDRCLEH
Test [8] can be described thus: qHTS assay to identify aromatase inhibitors - cell viability counter screen (AID 743084).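 Also: cells stimulated with testosterone during compound exposure; nearly all actives have a fitted effect of over 55% in size.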
A short description of test [9]: qHTS assay to identify small molecule antagonists of the estrogen receptor alpha (ER-alpha) signaling pathway - cell viability counter screen (AID 743074; calls by dose curve;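 also: HEK293 cells carrying ER-alpha-UAS-bla reporter stimulated with 17beta-estradiol; nearly all actives have a fitted effect of over 45% in size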; also: potency is read from the fitted curve at half-maximal effect).
% is scaled to controls: 0 for no effect and ±100 for the full control effect.

For `NC(=O)Nc1ccc(Cl)cc1`, the Potency result in [1], in [3], in [4], in [5], in test [6] and in test [7] was “inactive” each time. Also, the Potency entry (with Aromatase (Homo sapiens); in test [8]) was “inactive” each time. In test [2], the molecule was classed as inactive.

Consider `CC(=O)Nc1ccc(N)cc1`, for which the Potency result in [1], in test [3], in [9], in [4], in test [5] and in test [7] was “inactive” each time. Moreover, the Potency entry (with Aromatase (Homo sapiens); in test [8]) was “inactive” each time. The molecule was called inactive in test [2].

With `COC(=O)[C@@H]1CC2=CC(=O)CC[C@]2(C)[C@@]23O[C@@H]2C[C@@]2(C)[C@@H](CC[C@@]24CCC(=O)O4)[C@H]13`, the Potency result in test [1], in test [9], in [4], in [5], in test [6] and in test [7] was “inactive” throughout. In addition, the Potency entry (with Aromatase (Homo sapiens); in test [8]) was “inactive” each time. Also, the call in [2] was inactive.

As for `COC(=O)CC(=O)C(C)(C)C`, the Potency result in [1], in test [9], in test [4], in [5], in test [6] and in [7] was “inactive” in each case. Also, the Potency result (with Aromatase (Homo sapiens); in [8]) was “inactive” each time. Besides, the result in test [2] was inactive.

Regarding `CC1CC(=O)NN=C1c1ccc(NCC(C)(C)NCC(O)COc2cc(Cl)ccc2C#N)cc1` (stereo not given), the Potency result in test [1], in test [9], in [4], in test [5], in test [6] and in [7] was “inactive” each time. For the same molecule, the Potency entry (in the test with Aromatase (Homo sapiens); in [8]) was “inactive” each time. Moreover, the result in test [2] was inactive.

On to `CCCOC(=O)c1ccc(C(=O)OCCC)nc1`, for which the Potency entry in test [1], in [9], in test [4], in test [5], in test [6] and in test [7] was “inactive” in each case. Also, the Potency result (with Aromatase (Homo sapiens); in [8]) was “inactive” in each case. For the same molecule, the result in [2] was inactive.

Consider `ON(Cc1ccccc1)Cc1ccccc1`, for which the Potency result in [1], in [9], in test [4], in test [5], in test [6] and in [7] was “inactive” each time. The Potency entry (in the test with Aromatase (Homo sapiens); in test [8]) was “inactive” each time. For the same molecule, the call in test [2] was inactive.

In the case of `C=CCOC(=O)/C=C\C(=O)OCC=C`, the Potency result in test [1], in [9], in [4], in test [5], in test [6] and in test [7] was “inactive” throughout. In addition, the Potency entry (with Aromatase (Homo sapiens); in test [8]) was “inactive” throughout. Further, the result in test [2] was inactive.

`CCC1(C)CC(=O)NC1=O` (stereo not given): the Potency result in [1], in test [3], in test [9], in [4], in [5] and in test [7] was “inactive” in each case. In addition, the Potency entry (with Aromatase (Homo sapiens); in test [8]) was “inactive” in each case. Further, in [2], the molecule was classed as inactive.

In the case of `CCCCC(CC)COC(=O)COc1ccc(Cl)cc1C` (stereo not given), the Potency entry in [1], in test [9], in test [4], in test [5], in [6] and in test [7] was “inactive” in each case. For the same molecule, the Potency result (with Aromatase (Homo sapiens); in [8]) was “inactive” in each case. Also, the outcome in [2] was inactive.

Consider `O=C(CCCN1CCC(O)(c2ccc(Br)cc2)CC1)c1ccc(F)cc1`, for which the Potency in [1] is 10.1 µM (active). In addition, the call in test [2] was inactive. The Potency result (in test [9]; in test [4]; in test [5]; in test [6]; in test [7]; with Aromatase (Homo sapiens)) was “inactive” throughout. Besides, in test [8], the Potency result was “inactive”.

As to `CN1CCN(c2c(F)cc3c(=O)c(C(=O)O)cn4c3c2OCN4C)CC1`, the Potency entry (in [1]; in [9]; in test [4]; in [6]; in [7]; in the test with Aromatase (Homo sapiens)) was “inactive” each time. Besides, the Potency entry in test [8] was “inactive”. For the same molecule, the call in [2] was inactive. Further, the Potency in [5] is 23.7 µM (active).

Turning to `CCCCCCCCCCCCCCCCBr`, the Potency result in test [1], in test [3], in [9], in [4], in test [5] and in test [7] was “inactive” each time. In addition, the Potency result (with Aromatase (Homo sapiens); in [8]) was “inactive” each time. Further, in test [2], the outcome was inactive.

In the case of `CCC(C)(O)CCC=C(C)C` (stereo not given), the Potency entry (in test [1]; in test [3]; in test [9]; in [4]; in test [7]; with Aromatase (Homo sapiens)) was “inactive” in each case. For the same molecule, the Potency entry in test [8] is “inactive”. Further, the molecule was called inactive in test [2].

Consider `Nc1ccc(Cl)cc1[N+](=O)[O-]`, for which the Potency entry in test [1], in [3], in [9], in test [4], in test [6] and in test [7] was “inactive” each time. Further, the Potency entry in test [8] was “inactive”. Besides, the call in test [2] was inactive.

For `[O]=[Bi]`, the activity, negative = inhibition in [1] was -1.71% [at 8.44 µM] (inactive); in test [3], -6.92% [at 6.71 µM] (inactive); with Aromatase (Homo sapiens) it was 15.6% [at 8.47 µM] (inactive). The activation in test [2] is -0.257% [at 8.08 µM] (inactive); in test [4] it was -1.87% [at 6.71 µM] (inactive). The activity, negative = cytotoxicity in test [9] is -18.5% [at 6.72 µM] (inactive). For the same molecule, the activity change, negative = cytotoxicity in test [7] is 0.603% [at 8.47 µM] (inactive); in test [8], -5.72% [at 8.47 µM] (inactive).

For `CCOC(=O)/C=C/C(=O)O`, the Potency entry in test [1], in [3], in [4], in test [5], in test [6] and in [7] was “inactive” in each case. For the same molecule, the Potency entry (with Aromatase (Homo sapiens); in [8]) was “inactive” in each case. In [2], the outcome was inactive.

`O=C1OCCN1/N=C/c1ccc([N+](=O)[O-])o1`: the Potency result in [1], in [3] and in [9] was “inactive” throughout. Besides, the result in test [2] was inactive. Besides, the results for the Potency (in test [4]; in test [5]; with Aromatase (Homo sapiens)) were 0.848 µM [inconclusive] (active), 0.168 µM (active) and 29.8 µM (active), respectively.

Regarding `C1COCO1`, the Potency result in [1], in [3], in test [4], in test [5], in [6] and in test [7] was “inactive” in each case. The Potency entry (with Aromatase (Homo sapiens); in [8]) was “inactive” throughout. In addition, the molecule was called inactive in test [2].

`Cc1cc(O)c(C(C)C)cc1Cl`: the Potency result (in test [1]; in [3]; in test [4]; in test [5]; in test [7]; with Aromatase (Homo sapiens)) was “inactive” each time. Besides, the Potency result in test [8] was “inactive”. For the same molecule, in [2], the molecule was called inactive. In addition, the Potency result in test [9] was “inactive and 49 µM (active)”.

Consider `CCC(=O)OC/C=C/c1ccccc1`, for which the Potency result (in [1]; in test [9]; in [4]; in [6]; in test [7]; with Aromatase (Homo sapiens)) was “inactive” in each case. For the same molecule, the Potency result in test [8] was “inactive”. Besides, the molecule was called inactive in [2]. The Potency in test [5] is 68.6 µM (active).

Take `CC(C)=CC=O`: the Potency result in [1], in [3], in test [9], in [4], in test [5] and in [7] was “inactive” throughout. The Potency entry (with Aromatase (Homo sapiens); in [8]) was “inactive” each time. In test [2], the molecule was called inactive.

On to `O=C(O)c1cccc(O)c1`, for which the Potency result in test [1], in test [9], in test [4], in [5], in test [6] and in [7] was “inactive” in each case. Also, the Potency entry (in the test with Aromatase (Homo sapiens); in [8]) was “inactive” each time. The result in test [2] was inactive.

`O=C(O)C(Cc1cc(I)c(O)c(I)c1)c1ccccc1` (stereo not given): the Potency result in [1], in test [3], in [9], in test [4], in test [6] and in test [7] was “inactive” throughout. The Potency result (with Aromatase (Homo sapiens); in test [8]) was “inactive” each time. Besides, the result in test [2] was inactive.

Turning to `O=C(O)Cc1ccc(-c2ccccc2)cc1`, the Potency result in [1], in test [9], in test [4], in test [5], in [6] and in [7] was “inactive” throughout. In addition, the Potency result (in the test with Aromatase (Homo sapiens); in [8]) was “inactive” in each case. In addition, in test [2], the molecule was called inactive.
